About 83,000 compounds went through this panel and 20% of them were active in at least one assay; those are over-represented in the sample as a whole.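 96-well plates, one dose, 48 hours. Percent growth reported; active if below 10.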 Values without a mark were called inactive. The source made the active and inactive calls.

This note sets out measurements from PubChem BioAssay (NCI).

Assay in all cases: NCI-60 one-dose screen, 48 h (100 = growth as untreated, 0 = no growth, -100 = all killed)
One test relates to DU-145 prostate. Conditions: 10 µM unless noted.
The subject of the next test is K-562 leukemia. Conditions: 10 µM unless noted.
In another test the test system is MALME-3M melanoma. Conditions: 10 µM unless noted.
The next test concerns MDA-MB-231 breast. To be noted: 10 µM unless noted.
A further test deals with SF-268 CNS. Conditions: 10 µM unless noted.
A further test concerns SF-295 CNS. Conditions: 10 µM unless noted.
For a further test, the system named is SF-539 CNS. To be noted: 10 µM unless noted.
The next test deals with UACC-257 melanoma. To be noted: 10 µM.
The next test has as its system M14 melanoma. Conditions: 10 µM unless noted.
The subject of another test is RXF 393 renal. Conditions: 10 µM unless noted.

Regarding `CC(=O)Nc1nc(C(=O)N2N=C(C)/C(=C/c3ccc(Cl)cc3)C2=O)cs1`, the growth in the test with DU-145 prostate is 103%; in the test on K-562 leukemia, 106%; with MALME-3M melanoma, 93.1%; in the test with MDA-MB-231 breast, 110%; with SF-268 CNS it was 96.2%; in the test with SF-295 CNS, 98.2%. The values for the growth in the test on SF-539 CNS, in the test with UACC-257 melanoma and in the test on M14 melanoma were 107%, 94% and 96.7%, respectively.

For the compound `O=C(Cc1c(F)cccc1Cl)Nc1ccc(S(=O)(=O)Nc2ncccn2)cc1`, the growth in the test on DU-145 prostate is 104%; in the test with K-562 leukemia, 89.7%; in the test with MALME-3M melanoma, 124%; in the test on MDA-MB-231 breast, 109%; with RXF 393 renal, 38.1%; with SF-268 CNS, 116%. Further, the growth with SF-295 CNS is 92.5%; with SF-539 CNS, 96.5%; in the test on M14 melanoma, 110%.

With `COc1cc(C(=O)CCCl)ccc1O`, the growth in the test with DU-145 prostate was 107%; in the test on K-562 leukemia, 97.4%; with MALME-3M melanoma, 88.7%; in the test on MDA-MB-231 breast, 94.3%; in the test with RXF 393 renal, 98.2%; in the test with SF-268 CNS, 96.1%. Further, the growth in the test on SF-295 CNS is 100%; with SF-539 CNS, 94.7%; in the test on M14 melanoma, 111%.

Regarding `CC[C@H](C)[C@@H]1NC(=O)[C@H]([C@@H](C)O)NC(=O)C(Cc2ccccc2)NC(=O)[C@@H]2CCCN2C(=O)C(C(C)C)NC(=O)C(Cc2ccccc2)NC(=O)CNC(=O)[C@@H]2CCCN2C1=O` (stereo not given in full), the growth with DU-145 prostate was 83.6%; in the test on K-562 leukemia, 20.9%; in the test on MALME-3M melanoma, 64%; in the test on MDA-MB-231 breast, 26.4%; with SF-268 CNS, 72.8%; with SF-295 CNS, 74.2%. In addition, the growth with SF-539 CNS was 83.2%; with UACC-257 melanoma, 60.7%; with M14 melanoma, 22.2%.

On to `COc1cc2c(cc1OCCCCn1c(-c3cc(=O)c4ccccc4o3)nc3ccccc31)N=C[C@@H]1CCCN1C2=O`, for which the growth is 118% in the test with DU-145 prostate; 72.3% in the test with K-562 leukemia; 109% with MALME-3M melanoma; 87.7% in the test with MDA-MB-231 breast; 51.3% with RXF 393 renal; 107% in the test with SF-268 CNS. Moreover, the growth was 113% in the test with SF-295 CNS, 118% with SF-539 CNS and 105% in the test with M14 melanoma.

For the compound `Cc1ccc2c(c1)C(C)Cc1c(N(C)C)ncnc1N2C` (stereo not given), the growth with DU-145 prostate is 68.7%; with K-562 leukemia, 12.8%; in the test with MALME-3M melanoma it was 53.2%; with MDA-MB-231 breast, 56.3%; with RXF 393 renal, 40.1%; with SF-268 CNS, 47.3%. The figures for the growth in the test with SF-295 CNS, in the test on SF-539 CNS and with M14 melanoma were 6.52% (active), 28.3% and 24.7%, respectively.

Turning to `CC(C)N(Cc1ccc(CN(C(=O)CCl)C(C)C)cc1)C(=O)CCl`, the growth in the test on DU-145 prostate is 12%; with K-562 leukemia, 14%; in the test on MALME-3M melanoma, -63.2% (active); in the test with MDA-MB-231 breast, -2.71% (active); in the test with RXF 393 renal, 45.6%; with SF-268 CNS, -50.7% (active). Besides, the growth with SF-295 CNS is 28.2%; with SF-539 CNS, -84% (active); in the test on M14 melanoma, 1.15% (active).

For the compound `O=c1[nH]c(-c2cn(-c3ccc(Cl)cc3)nn2)nc2ccccc12`, the growth is 94.6% in the test on DU-145 prostate; 96.6% in the test with K-562 leukemia; 59% with MALME-3M melanoma; 74.9% in the test on MDA-MB-231 breast; 77.9% in the test on SF-268 CNS; 83.6% in the test on SF-295 CNS. Moreover, the growth is 48.2% with SF-539 CNS, 77.9% with UACC-257 melanoma and 91.4% in the test with M14 melanoma.

In the case of `COc1cc(OC)cc(-c2n[nH]nc2-c2ccc3c(c2)OCO3)c1`, the growth was 25.1% in the test with DU-145 prostate; 16.7% with K-562 leukemia; 67.7% in the test with MALME-3M melanoma; 18.9% in the test on MDA-MB-231 breast; 52% with SF-268 CNS; 1.21% (active) with SF-295 CNS. In addition, the growth in the test with SF-539 CNS was -31% (active); in the test with UACC-257 melanoma, 71.4%; in the test with M14 melanoma it was 14.5%.

Regarding `COc1cc(-c2n[nH]nc2-c2ccc3c(c2)OCCO3)cc(OC)c1OC`, the growth with DU-145 prostate is 10%; in the test on K-562 leukemia, 8.96% (active); in the test on MALME-3M melanoma, 69.7%; in the test on MDA-MB-231 breast, 33.3%; with SF-268 CNS, 15.9%; in the test with SF-295 CNS it was 2.6% (active). The growth is -35.9% (active) in the test with SF-539 CNS, 61.7% in the test on UACC-257 melanoma and 16.5% with M14 melanoma.

Turning to `CCN(CC)S(=O)(=O)c1ccc2[nH]c(=O)cc(C(=O)Nc3ccc(OC)cc3OC)c2c1`, the growth in the test on DU-145 prostate is 157%; with K-562 leukemia it was 115%; in the test on MALME-3M melanoma, 118%; in the test with MDA-MB-231 breast, 98.3%; in the test with RXF 393 renal, 9.24% (active); in the test with SF-268 CNS, 95%. Further, the growth was 97.9% in the test on SF-295 CNS, 133% with SF-539 CNS and 109% in the test with M14 melanoma.

Take `Nc1c(C(=O)Nc2cccc(Cl)c2Cl)sc2nc3c(cc12)C(=O)CCC3`: the growth was 96.2% in the test on DU-145 prostate; 42.1% with K-562 leukemia; 68.6% in the test on MALME-3M melanoma; 71.8% with MDA-MB-231 breast; 103% in the test on SF-268 CNS; 35.8% in the test on SF-295 CNS. For the same compound, the growth in the test with SF-539 CNS is 105%; in the test on UACC-257 melanoma it was 76.9%; in the test on M14 melanoma, 80.8%.

For `COc1ccc(C2CC(c3cccs3)=NN2c2ccc(S(=O)(=O)NC(=O)NCc3cccc(OC)c3)cc2)cc1` (stereo not given), the growth with DU-145 prostate was 106%; in the test with K-562 leukemia, 111%; with MALME-3M melanoma, 31.2%; in the test with MDA-MB-231 breast it was 113%; in the test with SF-268 CNS, 97.9%; with SF-295 CNS, 105%. The growth is 104% with SF-539 CNS, 30% in the test on UACC-257 melanoma and 52.1% in the test with M14 melanoma.

With `CCCCCCOc1ccc(C2(Cl)c3ccccc3N(C)c3ccccc32)cc1`, the growth was 55.7% in the test on DU-145 prostate; 48.8% with K-562 leukemia; -21.5% (active) with MALME-3M melanoma; 32.7% in the test on MDA-MB-231 breast; 57% with RXF 393 renal; 49.5% in the test with SF-268 CNS. The growth in the test on SF-295 CNS was 28.9%; in the test on SF-539 CNS it was 89.3%; with M14 melanoma it was 12.9%.

For the compound `C=C1C(=O)O[C@H]2[C@H]1CC/C(COC(=O)NCCc1ccc(Br)cc1)=C\CC[C@@]1(C)O[C@@H]21`, the growth in the test on DU-145 prostate is -33.6% (active); with K-562 leukemia, 5.94% (active); in the test on MALME-3M melanoma it was 73.7%; in the test on MDA-MB-231 breast it was -33.4% (active); in the test with RXF 393 renal it was -35.3% (active); in the test on SF-268 CNS, 42.4%. Moreover, the results for the growth in the test on SF-295 CNS, in the test on SF-539 CNS and in the test on M14 melanoma were 86.5%, 20.2% and 19.9%, respectively.
